Most compounds without a hit are left out; they make up all but 5.7% or so of the library.
ssDAF12 agonist = activates DAF-12 receptor from parasite S. stercoralis; hit rate 1% among 370,000; activation, % at 6.8 µM; HEK293 ssDAF-12/GRIP1 lit1-tk-luc reporter, luminescence; % of 3 µM dafachronic acid response;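 active means activation above the mean over all tested compounds plus 3 SD, cut at about 0.9% in these data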;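 further: 0% = DMSO-only wells and 100% = 3 µM delta7-dafachronic acid wells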
DAX1 inh-1 = inhibitors of DAX1 repression of SF-1 activated StAR promoter; HEK293T StAR-luciferase reporter, SF-1/DAX-1 repression relief; inhibition, % at 6.8 µM; hit rate 1.1% among 370,000; AID 652010;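 active means inhibition above the mean over all tested compounds plus 3 SD, cut at about 3.6% in these data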;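 further: 0% = DAX-1 cells with DMSO and 100% = cells lacking DAX-1 with DMSO; higher inhibition means more luminescence from relief of DAX-1 repression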
hgDAF-12 ag = agonists of H. glycines DAF-12 nuclear receptor; HEK293 GAL4-hgDAF12 UAS-luciferase reporter, agonist luminescence; normalized to butyrate control; activation, % at 6.8 µM; hit rate 1.8% among 370,000;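 active means activation above a cutoff set at the mean of all screened compounds plus 3 SD, cut at about 10% in these data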;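 further: 0% = DMSO wells and 100% = sodium butyrate wells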
hcDAF12 agonist = activates DAF-12 receptor from parasite H. contortus; HEK293 hcDAF-12 lit1-tk-luc reporter, luminescence; 0% DMSO, 100% Δ7-dafachronic acid; AID 652067; hit rate 1.4% among 370,000; activation, % at 6.8 µM;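 active means activation above the mean of all tested compounds plus 3 SD, cut at about 5.5% in these data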;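 further: 100% = response to 3 µM Δ7-dafachronic acid high control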
AHR act = activators of human aryl hydrocarbon receptor; P35869; AHR-responsive luciferase reporter cells, luminescence; activation, % at 5 µM; hit rate 2.5% among 320,000; AID 2796; in the data active means activation above about 47%;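 further: 0% = vehicle wells and 100% = reference agonist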
DAX1 inh-2 = inhibitors of human orphan nuclear receptor DAX1 (NR0B1); HEK293 Gal4-DAX1 luciferase reporter, luminescence; P51843; hit rate 0.99% among 340,000; AID 504766; inhibition, % at 6.75 µM;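 active means inhibition above the mean over all tested compounds plus 3 SD, cut at about 4.2% in these data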;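 further: 0% = DAX1-transfected cells with DMSO and 100% = empty-vector control cells with DMSO; inhibition shows as a rise in luminescence from relieved DAX1 repression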
DAX1 conf = NR0B1 (human) inhibition, confirmation; shares compounds with DAX1 inh-1; HEK293T StAR-promoter luciferase reporter, SF-1/DAX-1 repression; inhibition, % at 6.8 µM; hit rate 87% among 2,400; AID 652134;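 active means inhibition above the average of every tested compound plus 3 SD, cut at about 3.8% in these data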;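 further: 0% = DAX-1 cells with DMSO and 100% = no DAX-1 control cells with DMSO; active compounds raise luminescence by relieving repression of the StAR reporter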
Target sequence (P51843 whole entry, looked up): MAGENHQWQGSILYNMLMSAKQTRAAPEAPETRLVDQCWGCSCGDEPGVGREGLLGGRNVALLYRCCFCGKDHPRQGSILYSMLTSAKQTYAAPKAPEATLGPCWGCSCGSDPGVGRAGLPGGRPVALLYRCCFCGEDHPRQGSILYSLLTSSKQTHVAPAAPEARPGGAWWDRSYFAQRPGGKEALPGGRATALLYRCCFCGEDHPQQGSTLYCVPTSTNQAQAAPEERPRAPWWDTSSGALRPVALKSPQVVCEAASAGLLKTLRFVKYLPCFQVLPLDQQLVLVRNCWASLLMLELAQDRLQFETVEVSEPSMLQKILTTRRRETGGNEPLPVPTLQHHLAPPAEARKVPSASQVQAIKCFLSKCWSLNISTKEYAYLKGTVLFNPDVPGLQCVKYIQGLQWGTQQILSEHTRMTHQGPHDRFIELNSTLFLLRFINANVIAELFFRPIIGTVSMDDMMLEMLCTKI
SF1 mutant ctr = nonselective inhibitor or artifact in SF-1 mutant DAX1 counter-screen; shares compounds with DAX1 inh-1; HEK293 StAR-luciferase, SF-1 AF2 mutant, luminescence; inhibition, % at 6.8 µM; hit rate 78% among 2,400; AID 652136;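 active means inhibition above the mean of all tested compounds plus 3 SD, cut at about 3% in these data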;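 further: 0% = DAX-1 transfected cells with DMSO and 100% = cells without DAX-1 with DMSO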
LXR ag = counter-screen for hcDAF-12 agonists: agonists of human LXR-beta | AID 743027 | activation, % at 6.8 µM | HEK293 Gal4-LXR tk-luc reporter, luminescence, 24 h; normalized: DMSO 0%, positive control 100% | shares compounds with hcDAF12 agonist | 3,400 tested, under 10 active;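 active means mean percent activation of the reporter above a cutoff set as the average over tested compounds plus their standard deviation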
hcDAF12 ag = hcDAF-12 agonism, confirmation assay | activation, % at 6.8 µM | hit rate 61% among 3,400 | HEK293 hcDAF-12 lit1-tk-luc reporter, luminescence; % of Δ7-dafachronic acid response | AID 743032 | shares compounds with hcDAF12 agonist;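 active means mean activation across triplicate tests above the threshold derived from the earlier primary screen, cut at about 5.5% in these data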;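 further: 0% = DMSO only wells and 100% = 3 µM Δ7-dafachronic acid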
hgDAF12 ag = confirmation of H. glycines DAF-12 agonists. shares compounds with hgDAF-12 ag. HEK293 GAL4-hgDAF12 luciferase reporter, agonist mode; percent of butyrate response. activation, % at 6.8 µM. hit rate 80% among 3,300. AID 743050;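 active means mean activation over triplicate wells above the hit cutoff derived from the earlier primary screen, cut at about 11% in these data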;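 further: 0% = DMSO low control and 100% = 2 mM sodium butyrate high control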
LXRb DAF12 ctr = activates human LXR-beta, counter-screen for DAF-12 agonists; shares compounds with hgDAF-12 ag; 3,300 tested, under 10 active; AID 743051; activation, % at 6.8 µM; HEK293 Gal4-LXR luciferase reporter, 24 h;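 active means mean activation of the triplicate above a set limit carried over from the primary screen, none filed active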
Starred values were filed as active, the others as inactive; . = no result shown; ! = repeats disagree.

SMILES	ssDAF12 agonist	DAX1 inh-1	hgDAF-12 ag	hcDAF12 agonist	AHR act	DAX1 inh-2	DAX1 conf	SF1 mutant ctr	LXR ag	hcDAF12 ag	hgDAF12 ag	LXRb DAF12 ctr
N=NC(=O)c1ccccc1Nc1c(O)[nH]c2ccccc12	2.3*	6.1*	15*	13*	.	-3	11*	7.8*	1	14*	16*	1
Clc1ccc(OCc2cc(-c3ccccc3)no2)c(Cl)c1	0.9*	7.5*	15*	7.2*	-5	-1	9.3*	1	2	10.0*	6	1
CN(C)c1ccc(CN(C(=O)c2ccccc2Br)C2CCS(=O)(=O)C2)cc1 (stereo not drawn)	-1	0	-3	-1	8	1	.	.	.	.	.	.
COCCCNc1ccn2nc(-c3cccc(Cl)c3)cc2n1	1	5.3*	21*	8.5*	.	.	13*	4.8*	2	9.2*	21*	1
O=c1cc(-c2ccccc2)oc2cc(O)cc(O)c12	-1	5.7*	15*	0	5	2	9.2*	2	.	.	13*	1
Cc1ccc(OCCN2CCN(C(=O)CCC(=O)Nc3nnc(CC(C)C)s3)CC2)cc1	-3	-1	-7	-5	1	-5	.	.	.	.	.	.
CC(=O)OCC(=O)Nc1ccc(N=Nc2ccccc2)cc1	1	4.8*	17*	4	1	0	10*	6.0*	.	.	14*	1
CC(=O)Nc1c(O)[nH]c2ccccc12	-1	0	1	1	11	0	.	.	.	.	.	.
COc1cc(O)c2c(=O)cc(-c3ccccc3)oc2c1	-2	2	0	2	5	4	.	.	.	.	.	.
Cc1nc2cc(NC(=O)Nc3ccccc3Cl)ccc2n1C	0	12*	15*	7.1*	-7	-2	19*	8.4*	2	7.8*	20*	1
O=C(OCc1csc(-c2ccccc2)n1)c1cccs1	-1	1	4	2	9	1	.	.	.	.	.	.
O=C(NC1=NCCS1)c1csc2ccccc12	1.1*	4.5*	17*	8.3*	16	3	12*	8.1*	2	10.0*	19*	1
COC(=O)c1ccc(C(=O)OC)c(NC(=O)CN(C)Cc2ccccc2)c1	-2	0	0	0	1	-1	.	.	.	.	.	.
Cc1ccc(NC(=S)c2ccc3ccccc3n2)c(C)c1	0	1	8	4	26	1	.	.	.	.	.	.
COc1cc(C(CC(=O)Nc2ccc(C)cn2)N2Cc3ccccc3C2=O)cc(OC)c1OC (stereo not drawn)	-1	0	0	2	0	0	.	.	.	.	.	.
O=C(Nc1ccc(N2CCCCC2)cc1)c1ccccc1	0	7.3*	15*	7.2*	-2	-1	17*	6.7*	2	5	17*	1
Cc1cc2nc(-c3ccco3)c(Cc3cccc(Cl)c3)n2c(C)c1Br	0	3	2	3	.	.	.	.	.	.	.	.
Cc1ccc(NC(=O)Nc2ccc3c(c2)nc(C)n3C)cc1	1	6.4*	17*	8.7*	-5	-1	16*	7.2*	1	5	17*	1
Cc1cccc(C(=O)NC2=NCCS2)c1	1.2*	4.6*	18*	2	9	2	13*	8.1*	.	.	14*	1
CCOC(=O)C1CCN(c2ccc(-c3cccs3)nn2)CC1	-1	0	1	-3	2	1	.	.	.	.	.	.
Cc1ccc(NC(=S)N/C(=N/S(=O)(=O)c2ccccc2)c2ccccc2)cc1	0	5.6*!	18*!	2	-2	3	3	3	.	.	13*	0
COc1ccc2oc(C(=O)Nc3nccs3)c(C)c2c1	0	12*	18*	8.2*	77*	2	11*	7.7*	2	10*	23*	1
C/C(=N\NC(=O)c1cccc(F)c1)c1cccc(NC(=O)c2ccc(F)cc2)c1	0	1	4	3	4	1	.	.	.	.	.	.
C/C(=N\NC(=O)c1nn(C)c(C)c1Br)c1cccc(NC(=O)c2ccoc2C)c1	0	5.0*	16*	5.9*	-3	3	1	1	.	.	5	0
COc1ccc(-c2cc(C(=O)O)c3ccccc3n2)c(OC)c1	-1	1	-1	0	14	-1	.	.	.	.	.	.
SMILES	ssDAF12 agonist	DAX1 inh-1	hgDAF-12 ag	hcDAF12 agonist	AHR act	DAX1 inh-2	DAX1 conf	SF1 mutant ctr	LXR ag	hcDAF12 ag	hgDAF12 ag	LXRb DAF12 ctr
O=C(N/N=C1/CC2C=CCC12)c1cccs1 (stereo not drawn)	1.1*	8.3*	15*	4	.	2	2	2	.	.	4	0
O=C(NC(=S)Nc1cc([N+](=O)[O-])ccc1O)c1ccc2c(c1)OCO2	0	10.0*	16*	9.2*	71*	1	16*	7.4*	2	9.7*	18*	1
COc1ccc(C(=O)NCCNC(=O)c2ccc(OC)cc2)cc1	-2	0	2	-3	4	0	.	.	.	.	.	.
Cc1nn(-c2ccccc2Cl)c(Cl)c1/C=N/Nc1nc2ccccc2s1	-4	-4	-18	-9	11	-3	.	.	.	.	.	.
Cn1c(N=NC(=O)c2ccccc2)c(O)c2ccccc21	2.1*	5.8*	21*	13*	96*	-2	15*	5.7*	1	5.9*	16*	1
O=C(c1ccccc1)c1ccc(N2CCOCC2)cc1	0	6.6*	15*	4	.	1	7.1*	4.6*	.	.	16*	1
O=C(Nc1c(-c2ccccc2)nc2ccccn12)c1ccccc1	-2	0	-4	0	3	-1	.	.	.	.	.	.
O=C(CSc1nnc(CNC(=O)c2ccccc2)o1)Nc1nccs1	-1	0	4	0	-1	0	.	.	.	.	.	.
